Results published in PubChem BioAssay (NCI).
Compounds without any hit were thinned out: in the full panel of roughly 83,000, 20% have a hit.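 The endpoint reported here, percent growth, reads 100 for growth as untreated, 0 for no net growth and -100 for all cells dead.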 Values without a mark were called inactive. The source made the active and inactive calls. How the source made its calls: active means growth percent below 10; inactive means the rest.

Each molecule was assayed on M14 melanoma (assay: NCI-60 one-dose screen, 48 h (100 = growth as untreated, 0 = no growth, -100 = all killed)). Details: 10 µM unless noted.

With `COc1cc2c(c(OC)c1OC)C(=O)CC(c1cccc(NC(=O)c3cc(N)ccc3Cl)c1)O2` (configuration not stated) as the molecule, how does the growth read?
Its growth is 56%.

For `CC(=O)OC[C@@]1(C)C2CC[C@]3(C)C(CC=C4C5CC(C)(C)CC[C@]5(C(=O)Nc5cccc(C)c5)CC[C@]43C)[C@@]2(C)C[C@@H](OC(C)=O)[C@@H]1OC(C)=O` (some centres not stated), which growth is on record?
The growth was 49.8%.

How did the growth turn out when `CCCCc1c(Nn2cnnn2)no[n+]1[O-]` was run?
Its growth is 68.1%.

Which growth does the source give for `CC(C)Sc1nc(NCCc2c[nH]c3ccccc23)c(C#N)c(-c2ccc(F)cc2)n1` here?
Its growth is 46.8%.

Which growth does the source give for `C=C1CCC2C3(C)COC(c4ccc(F)cc4)OC3CCC2(C)C1CC(O)C1=CCOC1=O` (configuration not stated) here?
Its growth is 24.7%.

Which growth does the source give for `NS(=O)(=O)c1ccc(N=Nc2c(O)n(CC(=O)Nc3ccccc3Cl)c3ccccc23)cc1` here?
Its growth is 23.8%.

`Cc1ccccc1[C@H]1C(C(=O)c2ccc(Cl)cc2)C2(N[C@@H]1c1ccccc1)C(=O)Nc1ccc(Cl)cc12` (some centres not stated) was tested. Which growth did it give?
Its growth is -78.4% (active).

With `CCCCCCCCc1ccc(S(=O)(=O)Nc2ccc(CC)cc2C(=O)O)cc1` as the molecule, how does the growth read?
The growth was 99.1%.

`CCC(C)(C)c1ccc(OCCCCN2CCN(c3ccncc3)CC2)cc1` was tested. Which growth did it give?
The growth was -56.6% (active).

How did the growth turn out when `COc1ccc(C(=O)/C=C/c2ccc(Oc3nc(Nc4ccc(F)cc4)nc(N(C)C)n3)c(OC)c2)cc1` was run?
Its growth is 65.1%.

How did the growth turn out when `S=c1c2ccccc2nc2n1CCc1c-2[nH]c2ccccc12` was run?
Its growth is 70.1%.

For `CCOC(=O)COc1c(OC)c(OC)cc2oc(-c3cccc(C(=O)Nc4ccc(Cl)cc4)c3)cc(=O)c12`, which growth is on record?
Its growth is 33.9%.
